Publication PMC6792352, “Limited Chemical Structural Diversity Found to Modulate Thyroid Hormone Receptor in the Tox21 Chemical Library” (Environmental Health Perspectives, 2019)
Where two headings read alike, the source gives them in different places. The full ranking holds about 7,300 compounds; the median of “AC50” is about 90,000 nM, and the lowest 2% start at about 20,000 nM. This is one part of the list.

System: thyroid hormone receptor (endogenous TRα and TRβ)
Parameters: species or system GH3-TRE-Luc (rat pituitary); GH3-TRE-Luc luciferase reporter transactivation, agonist mode, qHTS; RXR ligands can also activate indirectly

O=C(O)Cc1cc(I)c(Oc2ccc(O)c(I)c2)c(I)c1 [Tiratricol]
AC50 (read-out: TR_LUC_GH3_Agonist_AC50, agonist mode, primary qHTS, 24 h): 0.000154 µM

Cc1ccc(O)cc1 [Cresol]
AC50 (read-out: TR_LUC_GH3_Agonist_AC50, agonist mode, primary qHTS, 24 h, TR_LUC_GH3_Agonist_AC50 (uM)): 25 µM
